# Reference: PubChem BioAssay AID588727 (Southern Research Specialized Biocontainment Screening …, 2011)
# Hit rate of the full screen: of about 350,000 compounds, about 450 (0.13%) were called active. The rule behind the calls is not given here. Only a sample is shown. Results with a measured potency or affinity are listed apart.
# Experiment: inhibitors of VEEV TC-83 cytopathic effect, confirmation, Vero cells (AID 588727)
# Conditions: VEEV TC-83 cytopathic effect inhibition, at 20 µM
# [1] = stronger effect = higher value unless noted
# [2] = measured here: 10K pilot screen inhibition, stronger effect = higher value
smiles,measurement,setting,value
CCC(CC)c1nc(C(N)=O)c2[nH]c(=O)n(-c3ccc(OC)c(OC)c3)c2n1,inhibition,[1],1.45% (inactive)
NNc1nc(-c2ccccc2)cc(-c2ccc(Br)cc2)n1,inhibition,[1],7.9% (inactive)
CN1OC[C@@H]2CN(C(=O)C(C)(C)C)[C@H](c3cccc(Br)c3)C[C@@H]21,inhibition,[1],inactive
Clc1ccc(-c2cc(C3CCNCC3)[nH]n2)cc1,inhibition,[1],0.74% (inactive)
c1ccc2c(-c3cc(C4CCNCC4)[nH]n3)cccc2c1,inhibition,[1],6.53% (inactive)
CC(OC(=O)c1cc(S(=O)(=O)N2CCOCC2)ccc1F)C(=O)NCC1CCCCC1 (centres undefined),inhibition,[1],0.1% (inactive)
O=C(N/N=C/c1cccnc1)c1ccc(NC(=O)c2ccccc2Cl)cc1,inhibition,[1],1.2% (inactive)
O=C(NCCN1CCN(C(=O)c2cccc(OC(F)F)c2)CC1)c1cccc(OC(F)F)c1,inhibition,[1],0.88% (inactive)
O=C(N[C@@H]1CCC(=O)N(CC[C@H](Sc2ccc(Br)cc2)c2ccccc2)CC1)OCc1ccccc1,inhibition,[1],1.21% (inactive)
Cc1ccc(-c2csc(NC(=O)/C=C/c3cccs3)n2)cc1C,inhibition,[1],7.86% (inactive)
O=C(/C=C/c1cccs1)Nc1nc(-c2ccccc2)cs1,inhibition,[1],10.2% (inactive)
COc1ccc(OC)c(/C=N/n2c(COc3ccccc3)n[nH]c2=S)c1,inhibition,[1],1.2% (inactive)
Cc1sc(NC(=S)NC(=O)c2ccco2)c(C#N)c1C,inhibition,[1],0.86% (inactive)
Cc1sc(NC(=S)NC(=O)c2ccccc2)c(C#N)c1C,inhibition,[1],1.72% (inactive)
Cc1cccc(S(=O)(=O)N(C)C[C@H]2OCc3cn(nn3)CCCC(=O)N([C@@H](C)CO)C[C@@H]2C)c1,inhibition,[1],0.62% (inactive)
O=S(=O)(c1ccc(F)cc1)N1CCC2(CC1)OCCO2,inhibition,[1],0.49% (inactive)
COC(C[C@H](O)C[C@H](O)[C@@H](C)OCc1ccccc1)OC,inhibition,[1],0.19% (inactive)
CCn1c(C)nc2cc(C(=O)OCCC(F)(F)F)ccc21,inhibition,[1],8.24% (inactive)
CCn1c(C)nc2cc(C(=O)OC)ccc21,inhibition,[1],0.32% (inactive)
Cc1cc(C)nc(NS(=O)(=O)c2ccc(NC(=O)c3ccc(N4C(=O)CCC4=O)cc3)cc2)n1,inhibition,[1],inactive
Nc1ccn([C@@H]2O[C@H](CO)[C@@H](O)[C@@H]2O)c(=O)n1,inhibition,[1],inactive
Nc1ccn([C@@H]2O[C@H](CO)[C@@H](O)[C@H]2O)c(=O)n1,inhibition,[1],0.98% (inactive)
CNC(=S)N(Cc1ccccc1)Cc1cccnc1,inhibition,[1],3.13% (inactive)
CCOC(=O)c1c(NC(=O)CSc2nnc(-c3ccccc3)o2)sc(C(C)=O)c1C,inhibition,[1],2.08% (inactive)
CC(OC(=O)/C=C/c1cccc(C(F)(F)F)c1)C(=O)NC1CCCCC1C (centres undefined),inhibition,[1],3.48% (inactive)
CNC(=O)C(=O)Nc1ccc(C)cc1C,inhibition,[1],0.04% (inactive)
Cc1ccc(NC(=O)/C(C#N)=N/Nc2ccc(C(=O)O)cc2)c(C)c1,inhibition,[1],1.78% (inactive)
CC(C)=N/N=C1/NC(=O)C(Cc2ccccc2)S1 (centres undefined),inhibition,[1],2.54% (inactive)
C/C(=N\N=C1\NC(=O)C(Cc2ccccc2)S1)c1ccccc1 (centres undefined),inhibition,[1],1.26% (inactive)
CCOC(=O)c1ccc(CC2S/C(=C(\C#N)C(C)=O)NC2=O)cc1 (centres undefined),inhibition,[1],1.08% (inactive)
CC(=O)/C(C#N)=C1\NC(=O)C(Cc2ccc(F)cc2)S1 (centres undefined),inhibition,[1],9.23% (inactive)
CN1CCN(c2ccc3nccnc3c2)CC1,inhibition,[1],0.19% (inactive)
CN1CCN(c2nc3cc(N4CCOCC4)ccc3s2)CC1,inhibition,[1],inactive
O=C1CNC(=O)/C(=C\c2ccc(F)cc2)N1,inhibition,[1],inactive
CCOC(=O)COc1cc2c3c(c(=O)oc2cc1C)CCCC3,inhibition,[1],1.83% (inactive)
CCOC(=O)CSc1nnc(NC(=O)CN2CCCCC2)s1,inhibition,[1],inactive
CC(=O)Nc1ccc(S(=O)(=O)N(C)CC(=O)OC(C)C(=O)NC2(C#N)CCCCC2)cc1 (centres undefined),inhibition,[1],0.4% (inactive)
COc1ccc(NC(=O)COc2ccc(CNCCCN3CCOCC3)cc2OC)cc1,inhibition,[1],inactive
CCOc1cc(CNCCCN2CCOCC2)ccc1OCC(=O)NC(C)(C)C,inhibition,[1],0.44% (inactive)
COc1ccc(N2CCN(CCCn3c(=S)[nH]c4ncccc4c3=O)CC2)cc1,inhibition,[1],26.7% (inactive)
CCCCn1c(=S)[nH]c2ncccc2c1=O,inhibition,[1],1.76% (inactive)
Cc1ccc2oc(=O)cc(/C=C/c3ccccc3)c2c1,inhibition,[1],0.72% (inactive)
Cc1ccccc1C(=O)NN1C(=O)CSC1=S,inhibition,[1],0.35% (inactive)
CCc1ccc(C2CC(=O)N(c3cccc(F)c3)C3=C2C(=O)OC3)cc1 (centres undefined),inhibition,[1],inactive
Cc1cccc(NC(=O)[C@@H](CC(C)C)NC(=O)[C@@H]2Cc3ccccc3CN2)c1,inhibition,[1],inactive
CC(NC(=O)[C@H](Cc1c[nH]c2ccccc12)NC(=O)[C@@H]1Cc2ccccc2CN1)c1ccccc1 (some centres undefined),inhibition,[1],inactive
COc1ccc(CNC(=O)[C@H](Cc2c[nH]c3ccccc23)NC(=O)[C@@H]2Cc3ccccc3CN2)cc1,inhibition,[1],inactive
Cc1cc(C)cc(NC(=O)[C@H](Cc2c[nH]c3ccccc23)NC(=O)[C@@H]2Cc3ccccc3CN2)c1,inhibition,[1],0.29% (inactive)
CC(C)C[C@H](NC(=O)[C@@H]1Cc2ccccc2CN1)C(=O)Nc1ccc(C(C)C)cc1,inhibition,[1],0.75% (inactive)
Cc1ccc(NC(=O)[C@H](Cc2ccccc2)NC(=O)[C@@H]2Cc3ccccc3CN2)c(C)c1,inhibition,[1],1.94% (inactive)
COc1ccccc1CNC(=O)[C@H](Cc1c[nH]c2ccccc12)NC(=O)[C@@H]1Cc2ccccc2CN1,inhibition,[1],0.04% (inactive)
Cc1ccc(NC(=O)[C@H](NC(=O)[C@@H]2Cc3ccccc3CN2)c2ccccc2)c(C)c1,inhibition,[1],1.71% (inactive)
O=C(O)c1cc(S(=O)(=O)Nc2cccc(S(=O)(=O)N3CCCC3)c2)ccc1Cl,inhibition,[1],0.74% (inactive)
Cc1ccc(C(=O)Nc2cccnc2Oc2ccc(Cl)cc2)cc1,inhibition,[1],7.89% (inactive)
O=C(O)c1ccc(Cl)c(S(=O)(=O)N(Cc2ccccc2)c2ccccc2Cl)c1,inhibition,[1],inactive
CCC(O)CC(C(=O)NNc1ccccc1)C(=O)NNc1ccccc1 (centres undefined),inhibition,stronger effect = higher value,1.75% (inactive)
same,inhibition,[2],1.77%
COc1ccc(OCc2cc(/C=N\NC(=O)c3ccccc3)ccc2OC)cc1,inhibition,[1],7.93% (inactive)
COc1cccc(NC(=O)[C@H](Cc2ccccc2)NC(=O)[C@@H]2Cc3ccccc3CN2)c1,inhibition,[1],2.9% (inactive)
COc1cccc(NC(=O)[C@H](CC(C)C)NC(=O)[C@@H]2Cc3ccccc3CN2)c1,inhibition,[1],0.34% (inactive)
Fc1ccccc1CSc1ncnc2c1ncn2C1CCCCO1 (centres undefined),inhibition,[1],4.89% (inactive)
c1ccc(CSc2ncnc3c2ncn3C2CCCCO2)cc1 (centres undefined),inhibition,[1],4.13% (inactive)
CCOC(=O)C1CCC(=O)C1 (centres undefined),inhibition,[1],0.89% (inactive)
Cn1c(CN2CCCCC2)nc2cc(NS(=O)(=O)c3ccc(F)cc3)ccc21,inhibition,[1],0.17% (inactive)
C#CCN(C[C@@H]1[C@@H](OC(=O)Nc2cccs2)[C@@H](OC(=O)Nc2cccs2)Cn2c(=O)n(CCCCCC)c(=O)n21)S(=O)(=O)c1ccc(C)cc1,inhibition,[1],inactive
C#CCN(C[C@@H]1[C@@H](OC(=O)NC2CC2)[C@@H](OC(=O)NC2CC2)Cn2c(=O)ccc(=O)n21)S(=O)(=O)c1ccc(C)cc1,inhibition,[1],0.49% (inactive)
COc1ccc(-c2c3c(=O)n(C)c(=O)n(C)c3cn2Cc2cccnc2)cc1,inhibition,stronger effect = higher value,1.95% (inactive)
same,inhibition,[2],1.55%
CC(C)=CCN1CCN(Cc2coc3ccc(C)cc3c2=O)CC1CCO (centres undefined),inhibition,[1],0.54% (inactive)
Cc1ccc2nc(NC(=O)Cn3nc(C)c([N+](=O)[O-])c3C)sc2c1,inhibition,[1],5.1% (inactive)
CN1CCN(C(=O)N2c3ccccc3C=Cc3ccccc32)CC1,inhibition,[1],0.28% (inactive)
CN(C)CCCNC(=O)c1cc2sc3ccccc3c2s1,inhibition,[1],0.94% (inactive)
COCCNC(=O)c1cc2sc3ccccc3c2s1,inhibition,[1],3.33% (inactive)
O=C1/C(=C/c2cccs2)SC(=S)N1CC(=O)N1CCCCC1CCO (centres undefined),inhibition,[1],2.22% (inactive)
COC(=O)C/C=C/N(Cc1ccccc1OC)S(=O)(=O)CCl,inhibition,[1],inactive
CN(C)c1ccc(NC2=C(Cl)C(=O)c3ccccc3C2=O)cc1,inhibition,[1],2.81% (inactive)
COc1ccc(NC2=C(NC(C)=O)C(=O)c3ccccc3C2=O)cc1,inhibition,[1],inactive
O=C(Nc1ccc2ccccc2c1)c1ccccc1[N+](=O)[O-],inhibition,[1],0.3% (inactive)
O=C(NC(=S)NCCN1CCOCC1)c1cccc(Cl)c1,inhibition,[1],2.05% (inactive)
O=S(=O)(NCC1CN(S(=O)(=O)c2c(F)cccc2F)C1)c1ccc2c(c1)OCCO2,inhibition,[1],0.08% (inactive)
COc1ccc(OC)c(Nc2nc(=O)c3cccnc3s2)c1,inhibition,[1],4.47% (inactive)
CC(=O)c1ccc(Nc2nc(=O)c3cccnc3s2)cc1,inhibition,[1],2.57% (inactive)
CC(=O)c1cccc(Nc2nc(=O)c3cccnc3s2)c1,inhibition,[1],3.68% (inactive)
Cc1ccc(Nc2nc(=O)c3cccnc3s2)cc1,inhibition,[1],inactive
COCOCCn1cc(CN2CCS(=O)(=O)N(Cc3ccc(-c4cccc(CO)c4)cc3)C(CC(C)C)C2=O)nn1 (centres undefined),inhibition,[1],6.1% (inactive)
CCOC(=O)[C@@H]1[C@H]2COc3ccc(Br)cc3[C@@H]2N2C(=O)N(c3cccc(Cl)c3)C(=O)[C@]12C,inhibition,[1],inactive
CCOC(=O)C1=C(NC(=S)NC(=O)c2ccccc2)c2ccccc2CC1(C)CC (centres undefined),inhibition,stronger effect = higher value,11.4% (inactive)
same,inhibition,[2],20.8%
CCOC(=O)C1=C(N)c2ccccc2CC1C(C)C (centres undefined),inhibition,[1],inactive
CN1CCN(C(=O)c2ccc3c(c2)N(Cc2cccc(Cl)c2)C(=O)c2ccccc2S3(=O)=O)CC1,inhibition,[1],inactive
Cc1ccc(C(=O)N2CCN(c3ccccn3)CC2)cc1C,inhibition,[1],1.05% (inactive)
Cc1ccc(C)c(CN2C(=O)c3ccccc3S(=O)(=O)c3ccc(C(=O)N4CCN(C)CC4)cc32)c1,inhibition,[1],0.5% (inactive)
O=C(c1ccc2c(c1)N(Cc1ccc(F)cc1)C(=O)c1ccccc1S2(=O)=O)N1CCN(c2ccccn2)CC1,inhibition,[1],8.23% (inactive)
CC(=O)C(=Nc1cccc(Cl)c1)NNc1ccccc1C,inhibition,[1],inactive
